esBAF inh: SWI/SNF esBAF complex inhibition; mouse ES cells, Bmi1-luciferase knock-in reporter, 24 h; 100% = twice the neutral-well signal; hit rate 2% among 350,000; reporter increase, % at 12.5 µM; in the data active = activation above about 40%; inconclusive = no clear call, values can overlap the other calls;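 note: a rise in the Bmi1 reporter signal indicates esBAF inhibition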
HSF1 inhib: HSF1 inhibition; NIH3T3-HGL HSE-luciferase, MG132-induced, luminescence 8 h; stronger effect = lower value; activity change, negative = inhibition, % at 7.5 µM (by protocol); hit rate 0.77% among 300,000; AID 2098;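 active = more than half of replicate wells show activity change below -50%, luminescence cut by over half; inconclusive = some wells, but at most half, below -50%; inactive = no replicate well below -50%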;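 note: luciferase reports HSF-1 transcriptional activity via heat shock element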
Vif inh: blocks HIV Vif function; inhibition, % at 7.49 µM; hit rate 0.35% among 340,000; AID 602346; HEK293T cells, Vif self-association by quenched fluorescence, imaging, 24 h; in the data active = inhibition above about 50%, passing the limit was not always enough; inconclusive = no clear call, values can overlap the other calls; inactive = below about 31%
HSF-1 act: increases HSF-1 driven luciferase reporter signal | activation, % at 9 µM | hit rate 1.7% among 300,000 | NIH3T3-HGL HSF-1 luciferase reporter, MG132, 8 h; 100% = twice DMSO control signal;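 active = mean replicate activation of at least 50% with a set share of replicates each reaching 50%; inconclusive = only one of those two conditions met; inactive = mean below 50% and too few replicates reaching it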
A number is an active result; n = inactive; u = inconclusive; x = not tested or not shown. Only some compounds are listed: those with a hit (about 3.4% of all), similar ones and a draw of the others.

SMILES	esBAF inh	HSF1 inhib	Vif inh	HSF-1 act
Cc1cc(F)c(F)c(C(=O)N2CCN(C)CC2)c1Cl	n	n	n	n
Cc1ccc(-c2cnc3c(c2)C(=O)N([C@H](C)CO)C[C@H](C)[C@H](CN(C)C)O3)cc1	n	x	x	x
Cc1cccc2c(C(=O)N3CCCCC3)cc(-c3ccccc3)nc12	n	n	n	n
Cc1cccc(C(=O)NNC(=O)CCn2nnc3ccccc32)c1	x	n	n	88.8
Cc1nc(NC(=O)c2ccccc2)nc2cc3c(cc12)OCO3	49	n	n	n
OC[C@H]1Nc2ccc(C#Cc3ccccc3)cc2[C@@H]2[C@H]1CCN2Cc1nccs1	n	x	x	x
O=C(C[C@@H]1C[C@@H]2c3cc(NS(=O)(=O)c4ccc(F)cc4)ccc3O[C@@H]2[C@H](CO)O1)NC1CCCCC1	n	x	x	x
C[C@@H]1CN([C@@H](C)CO)C(=O)c2cc(N(C)C)ccc2O[C@H]1CN(C)C(=O)Nc1ccccc1	n	x	x	x
O=C(NCCOc1ccccc1)c1ccc2c(c1)OCO2	n	n	x	n
CN(C)C(=O)C[C@@H]1CC[C@H]2[C@@H](COC[C@H](O)CN2Cc2nccs2)O1	n	x	x	x
Cc1cccc(Cl)c1NC(=O)N1CCCN(c2nc3ccc(Cl)cc3s2)CC1	n	n	n	n
CCS(=O)(=O)c1ncc(Cl)c(C(=O)Nc2ccc(S(=O)(=O)N3CCCC(C)C3)cc2)n1 (stereo unspecified)	n	-79.5	n	n
O=[N+]([O-])c1ccc2c(c1)nc1n2CCCCC1	x	n	n	n
CC(C)CCNC(=O)CSc1nc2ccsc2c(=O)n1NC(=O)c1ccccc1	n	n	n	n
CC(=O)n1nc(-c2ccco2)nc1SCc1ccccc1	55	n	n	n
C/C=C/c1ccc2c(c1)O[C@H](CN(C)C(=O)c1cnccn1)[C@@H](C)CN([C@@H](C)CO)S2(=O)=O	n	x	x	x
Cc1cc(C)c2nc3sc(C(=O)N4CCOCC4)c(N)c3cc2c1	n	n	67	n
Cc1ccc(-n2nc(C)c3c2OC(N)=C(C#N)C3c2ccncc2)cc1 (stereo unspecified)	n	n	n	62
CC(=O)Nc1ccc(NC(=O)c2ccccc2Br)cc1	n	x	x	x
Cc1ccccc1NC(=O)COC(=O)c1ccc(S(C)(=O)=O)c([N+](=O)[O-])c1	x	-93	n	n
Clc1ccc(-n2ncc3c(NCc4ccco4)ncnc32)cc1	52	n	n	n
O=c1cc(OCc2ccccc2)cc[nH]1	n	x	n	x
CCc1ccc2[nH]c(C(=O)Nc3ccc(Br)c(C)n3)cc2c1	44	n	n	n
Cc1c(NS(=O)(=O)c2cc(C(=O)NCc3cccc(Cl)c3)ccc2Cl)c(=O)n(-c2ccccc2)n1C	n	x	n	x
O=S(=O)(c1cccs1)N1CN(Cc2ccc(Cl)cc2)c2nc3ccccc3nc21	54	x	n	x
SMILES	esBAF inh	HSF1 inhib	Vif inh	HSF-1 act
O=C(Nc1nc2c(s1)CCCC2)c1ccc(Br)o1	n	n	n	n
CCOC(=O)c1c(-c2ccc(C)cc2)csc1NC(=O)c1cc2ccccc2oc1=O	49	n	n	n
Cc1noc(C)c1S(=O)(=O)Nc1ccc2c(c1)C(=O)N([C@H](C)CO)C[C@H](C)[C@@H](CN(C)Cc1ccc3c(c1)OCO3)OCCCC[C@H](C)O2	n	x	x	x
COC(=O)c1c(-c2ccccc2OC)sc2ccccc12	n	x	n	x
O=C1CCCN1CCNC(=S)Nc1ccccc1	n	n	n	n
C=CCn1c2ccccc2c(=O)c2cc(C#CC[C@@H](C)O)ccc21	52.5	x	n	x
C/C(N)=C(/C#N)C(=O)CSc1nnc(SCc2ccc(Cl)cc2)s1	x	n	n	n
CCOCc1cnc(C)nc1NCC(=O)c1c(C)n(C)c2ccc(OC)cc12	x	n	n	n
C[C@H](CO)N1C[C@H](C)[C@H](CN(C)C(=O)Nc2ccc(C(F)(F)F)cc2)Oc2ccc(NC(=O)Cc3cn(C)c4ccccc34)cc2C1=O	n	x	x	x
CC(C)NC(=O)Nc1ccc2c(c1)C(=O)N([C@H](C)CO)C[C@@H](C)[C@@H](CN(C)S(=O)(=O)c1cn(C)cn1)OCCCC[C@H](C)O2	n	x	x	x
O=C(O)Cn1c2ccccc2c2ccccc21	x	n	n	n
C[C@@H]1CCCCO[C@@H](CN(C)Cc2ccc(C(F)(F)F)cc2)[C@H](C)CN([C@H](C)CO)C(=O)c2cc(N(C)C)ccc2O1	n	x	x	x
Cc1ccccc1-c1nnc(SCc2ccccc2)o1	63.1	n	n	64.3
Cc1cc(N2CCOCC2)ccc1/C=C\[N+](=O)[O-]	x	n	n	79.8
CCCC(=O)Nc1ccc2c(c1)C(=O)N(C)[C@H]1CC[C@H](CC(=O)NCCCN(C)C)O[C@@H]1CO2	n	x	x	x
Cc1ccc(Nc2nc(N)nc(CSc3nnc(-c4ccncc4)o3)n2)cc1	n	n	83.0	n
COC(=O)c1c(-c2ccc(S(C)(=O)=O)cc2)sc2ccc(OC)cc12	59	x	n	x
CC(=O)COc1ccc(-c2csnn2)cc1	x	n	n	n
CCOC(=O)c1sc(NC(=O)/C=C/c2ccc(F)cc2)nc1C	n	n	n	n
CC(=O)Nc1ccc(NC(=O)/C(Cl)=C/c2ccccc2)cc1	53	n	n	u
S=C(c1ccc(-c2ccc(Cl)cc2)o1)N1CCCCC1	n	n	n	100.7
CCOCC(=O)N1CCc2ccccc21	n	n	n	n
CO[C@H]1CN(C)C(=O)c2ccc(NC(=O)c3nc4ccccc4s3)cc2OC[C@H](C)N(Cc2cncnc2)C[C@H]1C	n	x	x	x
Clc1cccc(-c2cc3nc4c(c(N5CCN(c6cnccn6)CC5)n3n2)CCCC4)c1	46.7	x	n	x
Cc1noc(C)c1NC(=O)Nc1ccc2c(c1)C(=O)N([C@H](C)CO)C[C@H](C)[C@H](CN(C)C(=O)Nc1ccc(F)cc1)OCCCC[C@@H](C)O2	n	x	x	x
SMILES	esBAF inh	HSF1 inhib	Vif inh	HSF-1 act
Cc1cc(C)cc(Cn2ncc(Cl)c(Cl)c2=O)c1	x	n	x	117
O=C(CCN1C(=O)S/C(=C\C=C\c2ccccc2)C1=O)Nc1ccc(O)cc1	93.2	n	n	100.3
C=CCN1C(=O)/C(=C/c2ccsc2)SC1=S	x	n	n	n
CCCNC(=O)C[C@@H]1CC[C@H]2[C@H](COc3ccc(NC(=O)NCC)cc3C(=O)N2C)O1	n	x	x	x
CSc1ccc(CN(C)C(=O)c2cc3ccccc3o2)cc1	57	n	n	n
CN(Cc1nc(-c2ccccc2)no1)C(=O)c1ccc2c(c1)OCO2	n	-59	n	n
O=c1c2ccccc2nnn1CSc1ccccc1F	x	n	n	82
CC(c1ccco1)N(C(=O)COc1ccc(Cl)cc1Cl)c1ccccn1 (stereo unspecified)	n	n	n	n
CC(C)(C)Nc1nc2cc([N+](=O)[O-])ccc2o1	n	n	n	n
Cc1ccc(-c2nnc(-c3cccc4ccccc34)o2)cc1	54.4	x	n	x
CSc1nnc(NC(=O)c2ccco2)s1	n	n	n	n
O=C(Nc1ncc(Cc2cccc(Cl)c2)s1)C1=NCCN1	n	n	n	n
N#Cc1ccc(C(=O)NC2CCCCCCC2)cc1	53	n	n	n
Cc1ccc(O)c(C(=O)c2cnc3c(c2)CN(CCC(C)C)C(=O)N3)c1	n	n	n	120
